# Measured values as given in the supplement of paper PMC3334620.
# The full ranking holds about 33,000 sequences; the median of “E-score (-0.5 to 0.5)” is about -0.054, and the highest 2% start at about 0.35. Shown is part of a subset that was picked to be rich in the highest values.
# Molecular target: T1, Stb5 (UniProt P38699)
# T1 sequence: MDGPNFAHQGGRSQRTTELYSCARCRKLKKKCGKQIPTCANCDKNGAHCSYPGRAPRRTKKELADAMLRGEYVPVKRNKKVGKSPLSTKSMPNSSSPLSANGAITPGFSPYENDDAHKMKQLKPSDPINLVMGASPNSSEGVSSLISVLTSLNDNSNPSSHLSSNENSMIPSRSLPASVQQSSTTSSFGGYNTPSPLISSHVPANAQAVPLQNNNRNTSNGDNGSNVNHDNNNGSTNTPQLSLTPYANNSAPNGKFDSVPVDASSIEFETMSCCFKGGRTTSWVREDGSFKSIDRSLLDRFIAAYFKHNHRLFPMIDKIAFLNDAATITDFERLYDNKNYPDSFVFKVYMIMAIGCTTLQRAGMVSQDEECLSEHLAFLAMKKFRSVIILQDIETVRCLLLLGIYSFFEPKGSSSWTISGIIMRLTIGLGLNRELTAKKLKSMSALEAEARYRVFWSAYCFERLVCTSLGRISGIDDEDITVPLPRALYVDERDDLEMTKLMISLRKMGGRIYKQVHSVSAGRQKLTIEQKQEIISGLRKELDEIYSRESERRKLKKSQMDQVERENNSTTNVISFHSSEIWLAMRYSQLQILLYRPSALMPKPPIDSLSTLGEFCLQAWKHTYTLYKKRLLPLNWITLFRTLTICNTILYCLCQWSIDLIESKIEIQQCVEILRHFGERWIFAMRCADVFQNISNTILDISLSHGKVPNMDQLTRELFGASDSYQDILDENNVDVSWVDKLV
# Assay: PBM E-score (8-mer binding enrichment) (E-score (-0.5 to 0.5)); higher = stronger / more preferred TF binding
# Conditions: protein concentration: 200 nM; construct: GST-full length
# Experimental: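 Universal 'all 10-mer' protein binding microarrays (Agilent AMADID 015681) probed with GST-tagged S. cerevisiae TFs (full-length or DBD) made by in vitro transcription/translation (PURExpress), about 100-200 nM. Bound TF was detected with fluorescent anti-GST. Each ungapped 8-mer (which stands for itself and its reverse complement) is scored by the PBM enrichment score (E-score), a modified Wilcoxon-Mann-Whitney statistic from -0.5 to +0.5, computed with the Universal PBM Analysis Suite. Scale: above 0.35 generally sequence-specific binding.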
row,Sequence,PBM E-score
1,GATCTACC,-0.0916
2,CCATACCG,0.202
3,GAAACCCC,0.353
4,AACCGACA,0.181
5,ACGGAGAA,0.188
6,GATCGGAC,0.415
7,ACACCGAT,0.447
8,CTTTAAGA,0.0831
9,AATACCGA,0.415
10,ATATCACA,-0.0666
11,ACCCCCCC,-0.295
12,ACCGTCGG,0.392
13,CACCGGTA,0.408
14,CTCCGGTA,0.316
15,AAACGAAC,-0.193
16,GTGAGCAA,-0.0477
17,AAAGCTCG,-0.16
18,ACTACCGC,0.329
19,AGGGCTCA,-0.23
20,AACGACGG,0.242
21,AGCGGTCA,0.29
22,CGCGGTAA,0.343
23,CCGAAGCG,0.225
24,AACCGCCA,0.167
25,CCGGAGCC,0.182

row,Sequence,PBM E-score
1,TTATAGAA,-0.0532
2,CGGTCATA,0.448
3,GTATCGGA,0.263
4,AGCACCTC,-0.163
5,GGCCGGCA,0.289
6,ACGGCGTC,0.392
7,AGGTCCAG,-0.156
8,AGACCCCC,-0.165
9,AAGTGCCC,0.0216
10,AGCGGTAG,0.204
11,ATATTCTG,0.0727
12,AGACACCG,0.436
13,AAGTCCTC,-0.066
14,AACCTCCG,0.408
15,CTCCGTTA,0.299
16,GCGGTGCA,0.259
17,AGTCGGTC,0.259
18,AGCGGTCC,0.327
19,GCCGCCCC,0.388
20,CCTTAATA,0.03
21,CAGCTGGG,-0.0897
22,AGTCGGAG,0.302
23,CGTGATAC,-0.0683
24,ATGCCTTA,-0.338
25,ACCGGGGG,0.286

row,Sequence,PBM E-score
1,ATTGTCCG,0.372
2,CCGTATCA,0.145
3,AAGGGCAT,-0.336
4,GCGTCGGA,0.345
5,CAGCCCGG,0.246
6,CCATGACG,0.0201
7,CCACTAGG,-0.166
8,TCCCCGAA,0.266
9,CACATCTG,-0.103
10,AATGTAGT,-0.128
11,CCCAACCA,-0.0714
12,CACACCGG,0.327
13,ATATCCCG,0.275
14,CAGAGGGA,-0.261
15,CTGGGGCC,-0.0638
16,GACACCCC,0.014
17,GGCACCGA,0.351
18,ACCGACGT,0.355
19,AGGGCCGG,0.271
20,ATCACCTC,0.0381
21,AGCGCCTC,-0.0428
22,CTTCGCCA,0.0018
23,CATAGAAG,-0.126
24,CCGCTCGA,0.328
25,ACAATTCG,-0.00889

row,Sequence,PBM E-score
1,CGCACCGA,0.272
2,GTTACTTA,0.0421
3,TACCCACA,-0.228
4,TACCGGCA,0.31
5,GAATCCGC,0.0516
6,AAGGCCGC,0.441
7,AGGTAACA,-0.111
8,ATGCCGCG,0.319
9,CATTTTAG,0.189
10,GATGATAA,0.0422
11,AGGACCGC,0.397
12,CGGATCTC,0.103
13,CGGTCCAA,0.186
14,AATCACCG,0.441
15,AGCACGGG,0.199
16,AGTCCGGC,0.38
17,CGGGTTTC,0.273
18,GAGCAAGC,-0.168
19,GCAACTTA,-0.0671
20,AACCCTCC,-0.0222
21,GCCGTTCC,0.202
22,ACGGTGTG,0.288
23,GGCACCCA,-0.036
24,CCCCCGCA,0.154
25,CACGCCGA,0.133

row,Sequence,PBM E-score
1,ACCGCGGA,0.358
2,ATCGCCTC,-0.271
3,AGGCGATA,-0.0449
4,AGACGGTC,0.142
5,CCCCGAGG,0.148
6,GGGCGCTA,0.0264
7,CCGCCGCG,0.363
8,CTATGCGC,0.116
9,GCTTCGAA,-0.0877
10,ACCACCAT,-0.138
11,CGGCCGGC,0.284
12,ATCCCCGC,0.453
13,ACCCTCCG,0.134
14,CACGCCTG,-0.158
15,AAAATCAC,-0.092
16,AAGACCGC,0.443
17,CGCGATCC,0.0632
18,AGGGTTAC,-0.0791
19,ACGCTACG,-0.187
20,AGTTCCGG,0.333
21,CATGTTCA,-0.334
22,AGTCGGGA,0.287
23,GTCTTTTA,-0.0581
24,ACCCGCCG,0.318
25,GGTGTTTA,0.425

row,Sequence,PBM E-score
1,CCGCCGCA,0.301
2,GACCGGTA,0.231
3,CACACCTC,-0.0997
4,GACGGTGC,0.392
5,AGCGAGAC,-0.0631
6,CGGGCCTC,0.108
7,CCCTCCGG,0.122
8,ACCACCAG,-0.148
9,ACGCCGTG,0.297
10,AGAATGAT,-0.254
11,CAGCACCG,0.313
12,ACGGATAT,0.367
13,CGGGATTA,0.471
14,TCGTTAGA,-0.147
15,AGCTCCCC,-0.226
16,CCTCCGCG,0.157
17,AATTCCCA,-0.261
18,GCCCGTTA,0.228
19,TCGATCGA,-0.148
20,ACTTGACC,-0.0754
21,AAAGCCCC,0.246
22,CTGTGGCA,-0.279
23,AAGTACCG,0.441
24,ATGTCGGA,0.303
25,AGTCCGAG,0.237

row,Sequence,PBM E-score
1,TCACCGAA,0.217
2,ATTCGCGG,0.171
3,AGCTATTC,-0.0735
4,CCAAGCAG,-0.122
5,TCCGTGCA,0.23
6,CAGCAGTC,-0.115
7,GGGACTCA,-0.0395
8,GGCCGCCA,0.141
9,TCGCCTCA,-0.162
10,ATTACCTC,0.0374
11,CGCCCCCG,0.209
12,ACCGGACT,0.376
13,CGGTCCGA,0.389
14,GAGTTTAC,0.115
15,AGTACCAG,-0.0537
16,AAAGCGGA,0.352
17,TCACCGGA,0.343
18,CATGACCA,-0.378
19,CAGCGGAG,0.352
20,ACCGGGCT,0.38
21,AGCTAGGG,-0.0617
22,ACCCCGGG,0.392
